The values below come from PubChem BioAssay (NCI).

The panel holds about 79,000 compounds, 15% with a hit somewhere; the sample as a whole holds those more often. A number with no mark means an inactive call. Active and inactive are the calls of the source. No stated cut-off is given here; in the data, active means growth inhibition above about 70%; inactive means the rest.

The nature of test [1]: NCI Yeast Anticancer Drug Screen. Data for the rad50 strain (AID 155).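 Further: 0% = growth of vehicle-only cultures of the same strain.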 The conditions noted are these: S. cerevisiae rad50 strain growth inhibition, hits give high values. Put shortly:
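Relative growth inhibition (compound vs vehicle) was measured in yeast with a defined repair-gene alteration.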

The nature of test [2]: NCI Yeast Anticancer Drug Screen. Data for the mec2-1 strain (AID 157). Conditions: S. cerevisiae mec2-1 strain, hits give high values. The method, boiled down:
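Strain: mec2-1 (DNA repair/cell cycle alteration). Compound exposure, then growth measured; inhibition expressed relative to vehicle.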

Test [3] in a line: NCI Yeast Anticancer Drug Screen. Data for the sgs1 mgt1 strain (AID 161).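 Further: 0% = growth of cultures given vehicle only.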 Conditions: S. cerevisiae sgs1 mgt1 strain, hits give high values. Put shortly:
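Inhibition of yeast growth, normalised to vehicle-treated controls, is reported for a strain bearing genetic alterations in DNA damage repair.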

Test [4] in a line: NCI Yeast Anticancer Drug Screen. Data for the cln2 rad14 strain (AID 165).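 Further: 0% = growth equal to vehicle treated cultures.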 The conditions noted are these: S. cerevisiae cln2 rad14 strain, hits give high values. Put shortly: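 Compounds are applied to the cln2 rad14 yeast strain, and growth is then compared with that of vehicle-treated cultures to give inhibition.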
Test [5] is described as follows: NCI Yeast Anticancer Drug Screen. Data for the bub3 strain (AID 167). Conditions: S. cerevisiae bub3 mutant strain, hits give high values. Put shortly:
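Screening used yeast with an engineered genetic alteration affecting cell cycle control. Compound-exposed cultures were compared with vehicle cultures, and reduced growth was taken as inhibition.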

Test [6] can be described thus: NCI Yeast Anticancer Drug Screen. Data for the mlh1 rad18 strain (AID 175). Conditions: S. cerevisiae mlh1 rad18 strain growth inhibition, hits give high values. Put shortly: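 Read-out is yeast growth inhibition, calculated against vehicle-only controls. The compound was applied to a strain engineered with DNA damage repair alterations.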
Setting [7] is: at 5.0 µM (retest, dose inferred, filed as 0.5).
[8] abbreviates: at 50.0 µM (retest, dose inferred, filed as 5.0).

On to `CCC(C)SSc1ccccc1C(=O)Nc1ccc(Cl)cc1` (stereo not given), for which the growth inhibition was 3% in test [1] (setting [7]); 52% in test [1] (setting [8]); 79.5% (active) in test [1] (at 50.0 µM); 14% in test [2] (setting [7]); 93% (active) in test [2] (setting [8]); 93.9% (active) in test [2] (at 50.0 µM). For the same compound, the growth inhibition in test [3] (setting [7]) was -12%; in test [3] (setting [8]), 83% (active); in test [3] (at 50.0 µM), 91.7% (active); in test [4] (setting [7]), -5%; in test [4] (setting [8]) it was 85% (active); in test [4] (at 50.0 µM) it was 74.1% (active). The growth inhibition in test [5] (setting [7]) is -2%; in test [5] (setting [8]), 93% (active); in test [5] (at 50.0 µM), 91.3% (active); in test [6] (setting [7]), 7%; in test [6] (setting [8]), 91% (active); in test [6] (at 50.0 µM) it was 87.7% (active).
Consider `COc1ccc(C(c2ccc(OC)c(OC)c2)C(Cl)(Cl)Cl)cc1OC`, for which the growth inhibition in test [1] (setting [7]) is 3%; in test [1] (setting [8]) it was 94% (active); in test [1] (at 50.0 µM) it was 89.5% (active); in test [2] (setting [7]), 8%; in test [2] (setting [8]), 96% (active); in test [2] (at 50.0 µM) it was 93.4% (active). Further, the growth inhibition is 6% in test [3] (setting [7]); 95% (active) in test [3] (setting [8]); 94% (active) in test [3] (at 50.0 µM); 8% in test [4] (setting [7]); 94% (active) in test [4] (setting [8]); 86% (active) in test [4] (at 50.0 µM). Further, the growth inhibition was 3% in test [5] (setting [7]); 97% (active) in test [5] (setting [8]); 88.5% (active) in test [5] (at 50.0 µM); 6% in test [6] (setting [7]); 94% (active) in test [6] (setting [8]); 92.4% (active) in test [6] (at 50.0 µM).
Turning to `C[C@]12C/C(=C/C(F)(F)F)C(=O)C[C@@H]1CC[C@@H]1[C@@H]2CC[C@]2(C)[C@@H](C(=O)O)CC[C@@H]12`, the growth inhibition in test [1] (setting [7]) is 32%; in test [1] (setting [8]) it was 91% (active); in test [1] (at 50.0 µM), 31.5%; in test [2] (setting [7]), 92% (active); in test [2] (setting [8]), 97% (active); in test [2] (at 50.0 µM), 39.4%. The growth inhibition in test [3] (setting [7]) was 87% (active); in test [3] (setting [8]), 95% (active); in test [3] (at 50.0 µM), 72.1% (active); in test [4] (setting [7]) it was 24%; in test [4] (setting [8]), 87% (active); in test [4] (at 50.0 µM), 55.7%. Moreover, the growth inhibition in test [5] (setting [7]) is 89% (active); in test [5] (setting [8]), 95% (active); in test [5] (at 50.0 µM) it was 26.1%; in test [6] (setting [7]) it was 93% (active); in test [6] (setting [8]), 96% (active); in test [6] (at 50.0 µM), 48.4%.
Turning to `COc1ccc(/C=C2\NC(=O)NC2=O)cc1`, the growth inhibition in test [1] (setting [7]) is 0%; in test [1] (setting [8]), 7%; in test [1] (at 50.0 µM), -1.65%; in test [2] (setting [7]), -4%; in test [2] (setting [8]), 5%; in test [2] (at 50.0 µM), -6.8%. Besides, the growth inhibition is -1% in test [3] (setting [7]); 3% in test [3] (setting [8]); -0.65% in test [3] (at 50.0 µM); -4% in test [4] (setting [7]); -3% in test [4] (setting [8]); 24.1% in test [4] (at 50.0 µM). Moreover, the growth inhibition was 27% in test [5] (setting [7]); 22% in test [5] (setting [8]); 6.25% in test [5] (at 50.0 µM); -1% in test [6] (setting [7]); 5% in test [6] (setting [8]); 18.6% in test [6] (at 50.0 µM).
In the case of `O=C(CC(=O)c1ccncc1)c1ccccc1`, the growth inhibition in test [1] (setting [7]) was 7%; in test [1] (setting [8]), 96% (active); in test [1] (at 50.0 µM) it was 97.2% (active); in test [2] (setting [7]), 7%; in test [2] (setting [8]), 90% (active); in test [2] (at 50.0 µM), 94.7% (active). In addition, the growth inhibition was 1% in test [3] (setting [7]); 93% (active) in test [3] (setting [8]); 97% (active) in test [3] (at 50.0 µM); -16% in test [4] (setting [7]); 96% (active) in test [4] (setting [8]); 93.8% (active) in test [4] (at 50.0 µM). Besides, the growth inhibition in test [5] (setting [7]) is -1%; in test [5] (setting [8]) it was 98% (active); in test [5] (at 50.0 µM), 97.6% (active); in test [6] (setting [7]) it was 0%; in test [6] (setting [8]), 99% (active); in test [6] (at 50.0 µM), 98% (active).
`CN(C)c1ccc(C(=O)C2CCCC(C)(C)C2)cc1` (stereo not given): the growth inhibition in test [1] (setting [7]) is 22%; in test [1] (setting [8]), 65%; in test [1] (at 50.0 µM), 90.7% (active); in test [2] (setting [7]), 24%; in test [2] (setting [8]) it was 78% (active); in test [2] (at 50.0 µM), 93.5% (active). Further, the growth inhibition is 13% in test [3] (setting [7]); 77% (active) in test [3] (setting [8]); 91.5% (active) in test [3] (at 50.0 µM); 7% in test [4] (setting [7]); 27% in test [4] (setting [8]); 88.3% (active) in test [4] (at 50.0 µM). Also, the growth inhibition in test [5] (setting [7]) is 57%; in test [5] (setting [8]), 47%; in test [5] (at 50.0 µM), 86.9% (active); in test [6] (setting [7]) it was 24%; in test [6] (setting [8]), 68%; in test [6] (at 50.0 µM) it was 94.8% (active).
With `CN(C)C(=S)/N=c1\ss/c(=N\C(=S)N(C)C)n1-c1cccc(Cl)c1`, the growth inhibition in test [1] (setting [7]) was 6%; in test [1] (setting [8]) it was 8%; in test [1] (at 50.0 µM), 95.9% (active); in test [2] (setting [7]) it was 15%; in test [2] (setting [8]), 2%; in test [2] (at 50.0 µM) it was 95.2% (active). The growth inhibition was 4% in test [3] (setting [7]); 12% in test [3] (setting [8]); 94% (active) in test [3] (at 50.0 µM); 4% in test [4] (setting [7]); -13% in test [4] (setting [8]); 80.8% (active) in test [4] (at 50.0 µM). The growth inhibition in test [5] (setting [7]) is 3%; in test [5] (setting [8]), -4%; in test [5] (at 50.0 µM), 96.2% (active); in test [6] (setting [7]) it was 5%; in test [6] (setting [8]), 3%; in test [6] (at 50.0 µM) it was 94.2% (active).
As for `CCOC(=O)c1c(Br)c(-c2ccc(Br)cc2)c(Br)n1C`, the growth inhibition is -6% in test [1] (setting [7]); 1% in test [1] (setting [8]); 7.95% in test [1] (at 50.0 µM); -7% in test [2] (setting [7]); -29% in test [2] (setting [8]); -16.1% in test [2] (at 50.0 µM). In addition, the growth inhibition in test [3] (setting [7]) was -11%; in test [3] (setting [8]), -1%; in test [3] (at 50.0 µM), -6.25%; in test [4] (setting [7]), 29%; in test [4] (setting [8]), -25%; in test [4] (at 50.0 µM) it was 24.1%. Besides, the growth inhibition is -11% in test [5] (setting [7]); -15% in test [5] (setting [8]); -7% in test [5] (at 50.0 µM); -8% in test [6] (setting [7]); -12% in test [6] (setting [8]); -10.6% in test [6] (at 50.0 µM).
Turning to `O=C1OCCN1/N=C/c1ccc([N+](=O)[O-])o1`, the growth inhibition in test [1] (setting [7]) is 14%; in test [1] (setting [8]), 54%; in test [1] (at 50.0 µM) it was 81.2% (active); in test [2] (setting [7]), 7%; in test [2] (setting [8]), 30%; in test [2] (at 50.0 µM), 54.1%. In addition, the growth inhibition in test [3] (setting [7]) is 9%; in test [3] (setting [8]), 62%; in test [3] (at 50.0 µM) it was 87.7% (active); in test [4] (setting [7]), -2%; in test [4] (setting [8]), 27%; in test [4] (at 50.0 µM), 50.1%. Also, the growth inhibition in test [5] (setting [7]) is 7%; in test [5] (setting [8]), 39%; in test [5] (at 50.0 µM), 40.8%; in test [6] (setting [7]), 30%; in test [6] (setting [8]), 72% (active); in test [6] (at 50.0 µM), 88.5% (active).
On to `Cn1c(=O)[nH]c2nnc(-c3ccccc3)nc2c1=O`, for which the growth inhibition in test [1] (setting [7]) is 7%; in test [1] (setting [8]), 89% (active); in test [1] (at 50.0 µM), 56.6%; in test [2] (setting [7]), 6%; in test [2] (setting [8]), 92% (active); in test [2] (at 50.0 µM), 29.2%. The growth inhibition was 38% in test [3] (setting [7]); 92% (active) in test [3] (setting [8]); 61.5% in test [3] (at 50.0 µM); -3% in test [4] (setting [7]); 89% (active) in test [4] (setting [8]); -13.7% in test [4] (at 50.0 µM). For the same compound, the growth inhibition in test [5] (setting [7]) was 8%; in test [5] (setting [8]), 93% (active); in test [5] (at 50.0 µM), 33.4%; in test [6] (setting [7]), 13%; in test [6] (setting [8]) it was 90% (active); in test [6] (at 50.0 µM), 68.1%.
